Screens: PubChem, several laboratories
Gli-Sufu block = Gli-Sufu pathway antagonism; actives 0.74% (n = 340,000); Sufu-KO-LIGHT fibroblasts, Gli luciferase reporter luminescence; inhibition, % at 5 µM;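 active = inhibition above about 55%, limit read from the data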
697 NFkB inh = lowers PMA/ionomycin-induced NF-kB signal in 697 B cells. 697 B-cell NF-kB luciferase reporter, 16 h. inhibition, % at 4 µM. actives 0.33% (n = 330,000); in the data active = inhibition above about 35%
H9c2 protect = protects H9c2 cardiomyocytes from peroxide injury. H2O2 injury protection, ATPLite, 2 h. protection from H2O2 cell death, % at 20 µM. actives 0.63% (n = 360,000);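 active = compounds giving at least 50% protection of heart cells from peroxide-induced death in the single-dose screen, raw or plate-pattern-corrected value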
COUP-TFII inh = blocks human COUP-TFII nuclear receptor; HEK293T NGFI-A luciferase reporter, luminescence; inhibition, % at 8.6 µM; actives 0.7% (n = 370,000);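 active = inhibition above a per-plate cutoff, mean inhibition of test wells between control levels plus 3 SD, cut at about 38% in these data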;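 note: cells cotransfected with COUP-TFII expression vector driving the NGFI-A reporter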
Target sequence (P24468 whole entry, looked up): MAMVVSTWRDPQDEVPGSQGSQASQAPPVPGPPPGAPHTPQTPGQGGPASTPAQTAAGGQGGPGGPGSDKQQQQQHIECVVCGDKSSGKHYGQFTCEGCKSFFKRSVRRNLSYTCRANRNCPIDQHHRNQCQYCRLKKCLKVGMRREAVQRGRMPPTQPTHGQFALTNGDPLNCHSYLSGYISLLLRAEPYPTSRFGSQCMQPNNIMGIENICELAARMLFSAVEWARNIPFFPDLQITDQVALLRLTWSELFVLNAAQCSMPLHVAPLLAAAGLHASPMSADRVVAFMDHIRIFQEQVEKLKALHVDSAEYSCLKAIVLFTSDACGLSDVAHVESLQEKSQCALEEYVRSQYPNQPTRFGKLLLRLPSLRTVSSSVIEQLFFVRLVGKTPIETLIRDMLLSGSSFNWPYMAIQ
Jurkat NFkB inh = lowers PMA/ionomycin-induced NF-kB signal in Jurkat cells; PMA/ionomycin-induced NF-kB luciferase reporter, luminescence; inhibition, % at 4 µM; actives 0.53% (n = 330,000); AID 435003; in the data active = inhibition above about 50%
TAG inh = triacylglycerol accumulation inhibition; H9c2 cells, Nile Red lipid (TAG) fluorescence; cells loaded with 200 µM oleic acid; inhibition, % at 12.5 µM; actives 0.66% (n = 230,000); AID 651582;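 active = pattern-corrected inhibition of lipid staining of at least 50% with the nuclear-stain viability signal not falling by more than 50%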
VP16 Luc counter = VP16 inhibition counter-screen for COUP-TFII. shares compounds with COUP-TFII inh. HEK293 Gal4-VP16 luciferase reporter, luminescence. inhibition, % at 8.5 µM. actives 25% (n = 2,500); in the data active = inhibition above about 13%
COUP-TFII conf = COUP-TFII (NR2F2) inhibition, confirmation assay | actives 45% (n = 2,500) | HEK293 NGFI-A luciferase reporter, luminescence | shares compounds with COUP-TFII inh | inhibition, % at 8.5 µM;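 active = mean inhibition over three repeats above a set limit taken from the earlier primary screen, cut at about 38% in these data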
A number is an active result; - = inactive; . = no result shown. The list is not random: actives were taken first. Their share in the collection is about 2.6%.

SMILES	Gli-Sufu block	697 NFkB inh	H9c2 protect	COUP-TFII inh	Jurkat NFkB inh	TAG inh	VP16 Luc counter	COUP-TFII conf
CC1(C)C=Cc2ccc(O)c(C(=O)/C=C/c3ccccc3)c2O1	.	.	.	44	.	.	18	-
C=CCc1cccc(CNc2cnc3ccccc3c2)c1O	-	-	-	47	-	-	-	-
Cc1cc(C)cc(C(=O)NC(=S)Nc2ccc(-c3cc4ccccc4oc3=O)cc2)c1	-	-	-	39	-	.	18	-
COc1ccc(C(=O)Nc2ccc(Cl)c(S(=O)(=O)Nc3ccccc3OC)c2)cc1	-	-	-	63	-	.	-	67
CN(C)/C=C/c1c([N+](=O)[O-])c2ccc(O)cc2n1-c1ccccc1	-	-	-	40.0	-	-	-	-
CN(C)S(=O)(=O)Oc1ccc(C(=O)Nc2cccc(C(F)(F)F)c2)cc1	-	-	-	54.1	-	-	-	-
Oc1ccc(C=Nc2ccc(N3CCOCC3)cc2)c(O)c1	-	-	-	-	-	-	.	.
CCCN1CCCCC(NC(=O)c2ccc(-c3ccccc3)cc2)C1=O (stereo not drawn)	.	.	.	-	.	.	.	.
CC(C)(C)c1ccc2c(c1)OC(C(=O)N/N=C/c1ccc[nH]1)CO2 (stereo not drawn)	.	.	.	47.0	.	.	-	39.9
CC(C)(C)c1ccc(-n2ncc3c2CCCC3NC(=O)CCC2=NNC(=O)CC2)cc1 (stereo not drawn)	.	.	-	38.9	.	-	-	-
C[n+]1ccc(/C=C/c2c[nH]c3ccc(F)cc23)cc1	-	-	-	37.9	-	.	-	-
O=C(CSc1nc2ccccc2c(=O)[nH]1)Nc1ccccc1O	-	-	-	-	-	.	.	.
COc1ccc(CCNC(=O)C2CCN(S(=O)(=O)N3CCCCCC3)CC2)cc1OC	-	-	-	-	-	.	.	.
Cc1cc(OCC(=O)Nc2ccncc2)cc(C)c1Br	-	-	-	58	-	-	-	-
O=C(c1ccccc1)c1ccc(OCC(O)CN2CCN(S(=O)(=O)N3CCCCC3)CC2)cc1 (stereo not drawn)	-	-	-	42	-	.	-	-
C=CCN(CC#Cc1ccccc1)Cc1ccc(OC)cc1	.	.	.	-	.	.	.	.
Cc1[nH]c2ccccc2c1C(=O)C(=O)Nc1ccc2c(c1)OCCO2	-	-	-	-	-	-	.	.
Cc1cc(/C=N/Nc2ncnc(N)c2[N+](=O)[O-])c(C)n1-c1ccccc1	-	-	-	52	-	-	44	78
OC[C@@H]1CN(Cc2ccc(-c3ccccc3)cc2)C[C@H](n2cnc3c(NCc4ccncc4)ncnc32)O1	.	.	-	59	.	-	-	39
O=C(c1ccccc1)c1ccc(OCC(O)CN2CCCCC2)cc1 (stereo not drawn)	-	-	-	-	-	-	.	.
COc1cc(OC)cc(-c2c(C#Cc3ccsc3)c3cc(-c4cc(OC)c(OC)c(OC)c4)ccc3n2C)c1	-	-	-	-	-	-	.	.
Cc1cccc(C)c1OCC(=O)N1CC2(C)CC1CC(C)(C)C2 (stereo not drawn)	-	-	-	-	-	-	.	.
O=S1(=O)CC2c3ccccc3CCN2CN1CCc1ccccc1 (stereo not drawn)	.	.	.	-	.	.	.	.
CC(C)Cn1c(N)c(C(=O)COC(=O)/C=C/c2ccccc2)c(=O)n(C)c1=O	-	-	-	45	-	-	-	-
Cc1ccc(-c2onc(C)c2C)cc1S(=O)(=O)N1CCOc2ccccc21	-	-	-	58.8	-	.	-	-
SMILES	Gli-Sufu block	697 NFkB inh	H9c2 protect	COUP-TFII inh	Jurkat NFkB inh	TAG inh	VP16 Luc counter	COUP-TFII conf
Cc1ccc(-c2nc(CS(=O)CC(=O)NCCCN3CCN(Cc4ccccc4)CC3)c(C)o2)cc1 (stereo not drawn)	-	-	-	41	-	.	-	-
CCc1cccc(OCC(=O)Nc2ccc(C)c(S(=O)(=O)N3CCCCCC3)c2)c1	-	-	-	40	-	-	-	-
O=C(NCc1cccnc1)/C(=C/c1ccc(-c2ccc(Cl)cc2)o1)S(=O)(=O)c1ccccc1	-	-	-	49	-	.	45	44
NNc1ncnc2scc(-c3ccc(Cl)cc3)c12	-	-	-	-	-	.	.	.
CC1=C/C(=N\NC(=S)Nc2cccnc2)CC(C)(C)C1	-	.	-	39	.	53	-	-
CCN1CCN(Cc2ccc(NC(=O)c3cccc(-c4ccc5nc(NC(=O)C6CC6)sc5n4)c3)cc2C(F)(F)F)CC1	.	.	.	40	.	.	-	40
CC(=O)N1CCc2cc(S(=O)(=O)NC3CCN(C(=O)OCc4ccccc4)CC3)ccc21	.	.	.	61	.	.	-	-
COCCN1CCN(C(=O)c2ccc3nc(Cc4ccc(OC)c(OC)c4)oc3c2)CC1	-	-	-	49	-	.	-	48
OCCCNc1ncnc2scc(-c3ccc(Cl)cc3)c12	-	-	-	38	-	.	-	-
C=C1C(=O)OC2CC1C(OC(C)=O)CC(C)=CCCC(C)=CCCC2(C)O (stereo not drawn)	.	.	-	39.5	.	.	30.2	-
CCN1Cc2nnn(Cc3ccccc3)c2-c2cc(N3CCCC3)ccc2S1(=O)=O	.	.	.	-	.	.	.	.
O=C(Nc1ccc(Oc2ccccc2)cc1)c1csc([C@@H]2O[C@H](CO)[C@@H](O)[C@H]2O)n1	.	.	-	66	.	-	-	51
Cc1cccc(Nc2nc(NCc3ccco3)c3ccccc3n2)c1	81.6	.	-	62.8	.	.	-	48.3
CCC(C(=O)Nc1ccccc1N1CCCC1)c1cccc(OC)c1 (stereo not drawn)	.	.	.	-	.	.	.	.
CC(C)Cn1c(N)c(C(=O)COC(=O)CC23CC4CC(CC(C4)C2)C3)c(=O)n(C)c1=O	-	-	-	45	-	-	-	57
COc1cc(NC(=O)COc2ccc(-n3ccnc3)cc2)cc(OC)c1	-	-	-	-	-	-	.	.
CC(=O)OCCN1c2ccccc2Sc2cnccc21	.	.	-	37	.	-	-	-
CC(C)[C@H](NC(=O)C1CC1)C(=O)N1CCC[C@H]1C(=O)NCc1ccccc1	.	.	.	-	.	.	.	.
COC(=O)C1CN(Cc2ccc(F)cc2)CCS(=O)(=O)N1Cc1cn(Cc2ccccc2)nn1 (stereo not drawn)	.	.	.	-	.	.	.	.
O=C(Nc1nc2ccc(S(=O)(=O)N3CCCC3)cc2s1)c1ccccn1	-	-	-	-	-	-	.	.
CCN(CC)S(=O)(=O)c1cccc(NC(=O)COC(=O)c2[nH]c(C)c(C(C)=O)c2C)c1	.	.	-	62	.	-	-	60
CCCCCC(=O)N1CC2(CC(c3cccc(NC(=O)COc4ccc(Cl)cc4)c3)=NO2)C[C@@H]1C(N)=O (stereo partly drawn)	-	-	-	42	-	-	-	-
CC(=O)N1CCCC(c2cc(C(=O)Nc3ccccc3)no2)C1 (stereo not drawn)	.	.	-	41	.	-	17	59
